Screens: PubChem, Broad Institute
aSyn 5UTR act = Activators via SNCA 5'UTR binding, MLPCN; hit rate 7.1% among 300,000; alpha-synuclein 5'UTR reporter, activators screen; activity score, % (tested at 7.5 µM), hits read low; AID 1814; in the data active means activity score below about -60%
* hit, by the source's call. Not all results are given here.

SMILES	aSyn 5UTR act
Cc1ccc(OCc2ccc(C(=O)N3CCCC3)o2)cc1C	-82.5*
c1ccc2c(COn3nnc4ccccc43)cccc2c1	-222.8*
CC(=O)c1ccc(NC(=O)c2ccc(C)c(Br)c2)cc1	-125.5*
COc1ccccc1C(=O)Nc1cc2cc(Cl)ccc2oc1=O	-122.5*
O=C(CN1CC[n+]2c(-c3cccs3)csc21)c1ccc(-c2ccccc2)cc1	-64.6*
O=C(N/N=C\c1cccc(OC(=O)c2ccco2)c1)c1ccc2c(c1)OCO2	-64.7*
COCCN1CCN(C(=O)c2cc(COc3ccc(Cl)cc3OC)on2)CC1	-120.0*
CC(=O)c1ccccc1OCCOCCOCCOc1ccccc1C(C)=O	67.3
CCOC(=O)CSc1nc(-c2ccc3c(c2)OCO3)ccc1C#N	-113.0*
CCOC(=O)N=Nc1c2ccccc2c2nc3no[nH]c3nc12	118.7
CN(C)c1ccc(C(=O)c2ccccc2)cc1	-119.0*
O=C(Nc1ccc(-c2nc3ccccc3o2)cc1)c1cccnc1	-133.4*
Cc1cc(OCCN2CCOCC2)ccc1Cl	-75.9*
Cc1cc(=O)oc2cc(NC(=O)C3COc4ccccc4O3)ccc12 (stereo not drawn)	-61.6*
COc1ccccc1NC(=O)C(=O)N/N=C(\C)CC(=O)Nc1ccc(OCc2ccccc2)cc1	-61.6*
CCCCC(=O)Nc1cccc(-c2cn3ccsc3n2)c1	-78.3*
CC(C)=CCc1c(O)cc2c(=O)c3ccc(O)cc3oc2c1O	-140.7*
Cc1cc(C)nc(NC(=S)Nc2ccccc2)n1	-83.7*
Cc1ccc(N(C)/N=C/c2ccc(Cl)cc2Cl)nn1	-92.1*
O=C(c1ccccc1)c1cc2cc(Cl)ccc2[nH]1	-168.5*
NC(N)=NS(=O)(=O)c1ccc(N/C=C/C(=O)c2ccc(Cl)c(Cl)c2)cc1	-118.9*
CNc1oc(-c2ccc(Cl)cc2)nc1C#N	-172.7*
Cc1ccccc1C(=O)Nc1nnc(SC(C)C)s1	-96.6*
COc1cc(CNc2ccc3[nH]c(=O)[nH]c3c2)ccc1OCc1ccc(F)cc1	-91.2*
Cc1ccccc1-c1cc(-c2ccccc2O)on1	-216.4*
SMILES	aSyn 5UTR act
O=C1c2ccccc2-c2nc3ccccc3nc21	-181.9*
COc1cc(/C=N/Nc2nc3ccccc3[nH]2)cc(OC)c1O	-100.3*
CC(=O)c1cc(C#N)c(SCc2ccccc2)nc1C	-84.6*
O=C(Cc1ccccc1[N+](=O)[O-])NCc1ccc2c(c1)OCO2	-122.6*
COc1ccc(/C=N/NC(=O)c2ccncc2)cc1COc1ccc(NC(C)=O)cc1	80.0
COc1ccc(N=Nc2nc3ccc(Br)cc3n2C)cc1	-112.9*
Cc1cccc(Nc2nnc(SCC(=O)NC(=O)Nc3ccc4c(c3)OCCO4)s2)c1	-95.2*
Cc1ccn(-c2ccc(NC(=O)c3cccs3)cc2)n1	-63.0*
O=C(Nc1ccc(F)cc1F)c1csc(-c2cccs2)n1	-270.1*
Brc1ccc(C2=CC(c3cccs3)n3ncnc3N2)cc1 (stereo not drawn)	-106.7*
O=C(COC(=O)C1CC1)c1c[nH]c2ccccc12	-176.6*
COCc1ccc(C(=O)N(C)CC2CCCN(CCc3ccc(OC)cc3)C2)o1 (stereo not drawn)	-123.1*
CCc1ccccc1NC(=O)c1ccc([N+](=O)[O-])s1	-68.0*
COc1cccc(/C=N/NC(=O)c2ccc(-c3ccccc3)cc2)c1O	75.8
Cc1cc(Cl)cc2sc(NC(=O)c3ccco3)nc12	-122.7*
O=C(O)c1cc(NN=C2CCN(Cc3ccccc3)CC2)ccc1Cl	-201.9*
CCOC(=O)c1ccccc1NC(=O)Cn1c(-c2nonc2N)nc2ccccc21	73.0
Cc1cc(C)n2nc(C(=O)NNC(=O)c3ccc(Cl)cc3)nc2n1	-75.7*
Cc1cc(N/N=C\c2ccccc2)nc(-c2ccccc2O)n1	-138.1*
O=C(Nc1cccc(-c2csc(Nc3ccccc3)n2)c1)c1ccccc1	-142.3*
CC(C)c1ccc(S(=O)(=O)c2cc3cc(Br)ccc3oc2=O)cc1	-62.5*
COc1ccc2nc(N3CCOCC3)cc(C)c2c1	-78.9*
Cc1cccc(C(=O)c2c(N)sc3c2CCC(C)C3)c1 (stereo not drawn)	-85.3*
Cc1cccc(C(=O)O/N=C(\N)c2ccccn2)c1	70.1
Cc1cc(NC(=O)c2ccc(NC(=O)C(C)C)cc2)no1	-61.6*
SMILES	aSyn 5UTR act
CCOc1ccc2nc(N3C(=O)/C(=C/c4ccc(Cl)cc4)NC3=S)sc2c1	-73.1*
N#Cc1nc(-c2ccc(F)cc2)oc1NCCCn1ccnc1	-90.0*
O=C(NCc1ccco1)c1sc2ccccc2c1Cl	-114.2*
O=C(NC12CC3CC(CC(C3)C1)C2)c1ccc(-c2cccc(Cl)c2)o1	-133.4*
COc1ccc(-n2nc3cc(C)c(NC(=O)CC(C)C)cc3n2)cc1	-123.3*
CC(=O)C1=C(C)OC(N)=C(C#N)C1c1cc([N+](=O)[O-])ccc1Cl (stereo not drawn)	-69.0*
CN1CCN(c2ccc(NC(=O)c3cc4ccccc4o3)cc2)CC1	-64.0*
O=C(Nc1nnc(SCc2ccccc2)s1)c1cccs1	-66.7*
Cc1ccc(C(=O)/C=C/c2ccc(-c3ccc(C)cc3)o2)cc1	-72.5*
O=C(O)c1ccc(-c2nc(-c3ccccc3Cl)cs2)cc1	-118.4*
CNC[C@@H](Cc1ccccc1)NC[C@@H](CC1CCCCC1)NCCCc1ccccc1	124.9
CN1CCN(c2ccc(NC(=O)c3ccc(-c4cccc([N+](=O)[O-])c4)o3)cc2)CC1	-208.4*
O=C1c2cccc3c(O)ccc(c23)C(=O)N1c1ccc(Cl)cc1	-140.6*
Cc1ccsc1C(=O)NN=C1CCCCCC1	-127.5*
COc1ccc(/C=C2\SC(=O)N(CCNC(=O)Cc3coc4cc(OC)ccc34)C2=O)cc1	-70.5*
COc1ccc(-c2noc(-c3ccc(Br)o3)n2)cc1	-211.7*
Cc1ccc(C(=O)N/N=C/c2ccc([N+](=O)[O-])s2)cc1	107.6
O=C(CSc1nc2ccccc2o1)Nc1ccc(N2CCOCC2)c(Cl)c1	-164.9*
CC(C)c1ccc(/C=C2\SC(=O)N(CC(=O)NCCCn3ccnc3)C2=O)cc1	-109.9*
CC(=O)Oc1ccc(C(=O)Nc2nnc(C)s2)cc1	-63.3*
O=C(Nc1ccc(Cl)c(Cl)c1)OCc1cncs1	-96.8*
O=C(Nc1ccc(N2CCCC2=O)cc1)c1cccc(F)c1	-97.9*
Cc1ccc(-c2cc(C(=O)N/N=C/c3c(C)nn(-c4ccccc4)c3C)[nH]n2)cc1	66.1
COc1cc(/C=C(\C#N)c2nc3c(s2)CCCC3)ccc1O	-158.3*
O=C(N/N=C/c1cc([N+](=O)[O-])ccc1O)c1ccc(COc2ccc3c(c2)CCC3)o1	86.5
SMILES	aSyn 5UTR act
Cc1ccc(NC(=O)COc2ccc(Br)cc2C)cc1	-101.8*
O=C(O)c1ccc(NC(=S)NC(=O)c2ccc3ccccc3c2)cc1	-64.2*
O=C1c2ccccc2NC(c2ccco2)N1/N=C/c1ccco1 (stereo not drawn)	-92.4*
CCOc1ccc2c(c1)OC(c1ccc(C)cc1)(C(F)(F)F)NC2=O (stereo not drawn)	95.8
S=C(NCc1ccccc1)NNc1nc2ccccc2[nH]1	-73.8*
O=C(NC(=S)Nc1ccccc1)c1ccc(-c2ccccc2)cc1	-101.8*
O=[N+]([O-])C(/C=C(\Cl)[N+](=O)[O-])=C(N1CCCCC1)N1CCCCC1	-68.9*
CC1CCC(=C(C#N)c2nc(-c3cc4ccccc4oc3=O)cs2)CC1 (stereo not drawn)	-258.5*
O=C(Nc1ccc2c(c1)OCO2)c1cc(C2CC2)on1	-148.2*
CC(CNS(=O)(=O)c1cc(Cl)ccc1Cl)CN(C)C (stereo not drawn)	-158.9*
O=C(Nc1ccccc1)c1ccc2ccccc2n1	-178.0*
CCCn1c(=N)c(C(=O)NC2CCCC2)cc2c(=O)n3cccc(C)c3nc21	-67.0*
COc1cc2c(cc1NC(=O)COC(=O)C1CC(=O)N(Cc3ccco3)C1)oc1ccccc12 (stereo not drawn)	-145.4*
